From PubChem BioAssay (NCATS)
Records with an inconclusive call do not appear. Activity calls are given as the source filed them. Unless noted, calls follow the shape of the dose curve; as a rule, active = well fitted curve in either direction with a large enough effect (not every such curve was filed as active); inconclusive = small, poorly fitted or top-dose-only effect, or another doubt; inactive = flat fitted curve, though single readings scatter.

Key:
[1] = AP1 Signaling Pathway (AID 357); conditions: ME-180 AP-1-bla reporter, EGF-induced, beta-lactamase ratio, 5 h; at 7.69 µM (top of the series) unless noted;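 also: ME-180 reporter cells stimulated with EGF at its EC50 level; % is scaled to controls: 0 for no effect and ±100 for the full control effect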
Procedure, shortened: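 Cells are seeded overnight, exposed to compound titrations and an EC50 level of EGF for 5 hours at 37 °C, then loaded with CCF4 dye for 2.5 hours. Beta-lactamase activity under the AP-1 element is read as a blue/green ratio.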

[2] = target: Cytochrome P450 1A2 (Homo sapiens) (UniProt P05177); experiment: p450-cyp1a2 (AID 410; calls by dose curve; also: potency is read from the fitted curve at half-maximal effect;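 as to activity change, negative = inhibition: -100% = full effect of reference inhibitor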)
Procedure, shortened: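 Inhibition was calculated relative to 57 uM furafylline (full inhibition). The reaction used human CYP1A2 at 20nM with Luciferin-ME at its Km, 100uM, driven by an NADPH-regenerating system for 60 min at room temperature.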

[3] = NFAT Signaling Pathway (AID 444); conditions: Jurkat NFAT-bla M1, carbachol, beta-lactamase ratio, 5 h; at 7.69 µM (top of the series) unless noted;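 also: carbachol stimulus at about its EC50 of 1 µM final; % is scaled to controls: 0 for no effect and ±100 for the full control effect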
Procedure, shortened: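 Jurkat cells carrying an NFAT-driven β-lactamase reporter and co-transfected muscarinic M1 receptor were treated with compound plus carbachol (1 uM final, an EC50 level) for 5 h at 37 °C. CCF4 loading followed for 1 h at RT; 460/530 nm ratio gave %activity.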

[4] = Stat Signaling Pathway (AID 446); conditions: ME-180 SIE beta-lactamase reporter, IL-6 stimulated, 5 h; at 7.69 µM (top of the series) unless noted;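 also: ME-180 cervical cancer cells given 40 pM IL-6 alongside compound; SIE-controlled beta-lactamase reporter measured as 460/530 nm FRET emission ratio; % is scaled to controls: 0 for no effect and ±100 for the full control effect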
Procedure, shortened: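 ME-180 cells carrying a SIE-driven beta-lactamase reporter are stimulated with 40 pM IL-6 for 5 h at 37C in the presence of compound. The 460/530 nm FRET substrate ratio is read after 2.5 h at RT. Data are normalised to 300 pM IL-6 and to 125 nM JAK inhibitor controls.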

[5] = target: Glucocorticoid receptor (Homo sapiens) (UniProt P04150); experiment: GR-GFP Redistribution (AID 450;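 active = compounds whose dose series gives a full or clear partial fitted curve of increased nuclear translocation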; also: potency is read from the fitted curve at half-maximal effect); conditions: U2OS GR-GFP nuclear translocation, laser cytometry, 2 h
[6] = target: Glucocorticoid receptor (Homo sapiens) (UniProt P04150); experiment: GR-EFC Redistribution (AID 451; calls by dose curve; also: potency is read from the fitted curve at half-maximal effect); conditions: CHO-K1 GR-EFC translocation, beta-gal luminescence, 2 h
Procedure, shortened: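 CHO-K1 cells stably expressing nuclear-localized β-gal enzyme acceptor and GR fused C-terminally to the enzyme donor fragment; ligand-driven nuclear translocation restores β-gal by complementation. Compounds titrated up to 46 uM final, 2 h at 37 °C; luminescence read.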

[7] = target: Mitogen-activated protein kinase 10 (Mus musculus) (UniProt Q61831); experiment: JNK3 AlphaScreen Assay (AID 530);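 also: kinase came from lysate of stimulated human HepG2 cells; signal reports phosphorylation of biotinylated GST-cJun 1-79 at Ser73 with 10 µM ATP; % is scaled to controls: 0 for no effect and ±100 for the full control effect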
Procedure, shortened: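 JNK3 came from HepG2 lysates pre-activated with IL-1beta and TNF-alpha and phosphorylated biotinylated GST-cJun (1-79) at 10 uM ATP, pH 7.6, room temperature. Compounds were titrated. AlphaScreen signal used anti-phospho-cJun (Ser73) antibody.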

[8] = target: 3',5'-cyclic-AMP phosphodiesterase 4B (Homo sapiens) (UniProt Q07343); experiment: qHTS Assay for Inhibitors of PDE-IV (AID 607; active = well fitted activation curve with a large enough effect in the main read-out, with a control signal flat, not every such curve was filed as active; also: % of control where 0% means no effect)
Procedure, shortened: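 HEK293 ACTOne cells with CNG channel (1000/well), endogenous PDE4; membrane potential dye, compounds up to 22.9 uM final. Fluorescence Ex 535/Em 590; RO 20-1724 (100 uM final) as reference.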

[9] = qHTS Assay for Identification of Small Molecule Agonists for Thrombopoietin (TPO) Signaling Pathway (AID 917; active = well fitted curve in the direction sought with a large enough effect; an effect the other way counts as inactive or inconclusive; also: % is scaled to controls: 0 for no effect and ±100 for the full control effect)
Procedure, shortened: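 Luminescence from a Glycoprotein IIb promoter–driven luciferase reporter served as read-out in murine Ba/F3 cells carrying the human TPO receptor. Cells, deprived of IL-3 overnight, received compounds with 26 pM TPO and were incubated 24 hrs at 37 C.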

[10] = target: Pyruvate kinase (Leishmania mexicana) (UniProt Q27686); experiment: qHTS Validation Assay for Inhibitors of Leishmania Mexicana Pyruvate Kinase (AID 945; active = well fitted curve in the direction sought with a large enough effect; an effect the other way counts as inactive or inconclusive;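 also: 0% = DMSO only neutral control wells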)
Procedure, shortened: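 An endpoint luciferase assay: 0.2 nM LmPYK E451W turns over 0.5 mM PEP with 0.1 mM ADP for 1 h at room temperature, pH 7.2, before PKLight addition. Values are normalized to DMSO-only wells.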

[11] = target: Pyruvate kinase PKM (Homo sapiens) (UniProt P14618); experiment: qHTS Assay for Activators of Human Muscle Pyruvate Kinase (AID 954; active = well fitted curve in the direction sought with a large enough effect, not every such curve was filed as active;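 also: 0% = uninhibited enzyme and -100% = no enzyme or full thiadiazolimine inhibition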)
Procedure, shortened: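 Purified human PKM2 (0.1 nM) with 0.5 mM PEP (Km) and 0.1 mM ADP in 50 mM imidazole pH 7.2, KCl, MgCl2, 1 h at room temperature; ATP formed read by coupled luciferase luminescence. Normalized to no-enzyme/110 uM thiadiazolimine inhibition; 0.3 nM enzyme column for activation.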

[12] = target: Alpha-galactosidase A (Homo sapiens) (UniProt P06280); experiment: Counterscreen for Glucocerebrosidase Inhibitors: qHTS Assay for Human alpha-Galactosidase at pH 4.5 (AID 992; active = well fitted curve in the direction sought with a large enough effect; an effect the other way counts as inactive or inconclusive; also: 0% is about no effect)
Procedure, shortened: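 Human enzyme (2 nM) with 80 uM 4-methylumbelliferyl alpha-D-galactopyranoside in 50 mM citric acid, 0.005% Tween-20, pH 4.5, 20 min at room temperature. Compounds 0.7 nM–77 uM; fluorescence Ex 365/Em 440 after pH 10 stop; AC50 from Hill fits.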

[13] = target: alpha-glucosidase (Oryza sativa, rice) (UniProt Q653V4); experiment: Counterscreen for Glucocerebrosidase Inhibitors: qHTS Assay for Rice alpha-Glucosidase at pH 5.0 (AID 997; active = well fitted curve in the direction sought with a large enough effect; an effect the other way counts as inactive or inconclusive; also: potency is read from the fitted curve at half-maximal effect;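 as to activity change, negative = inhibition: 0% = full activity with enzyme and -100% = basal without enzyme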)
Procedure, shortened: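 Rice alpha-glucosidase (4 nM final) with 400 uM 4-methylumbelliferyl-alpha-D-glucopyranoside in citrate buffer pH 5.0, 20 min at room temperature, stopped at pH 10; fluorescence 365/440 nm, compounds 0.7 nM–77 uM, AC50 from Hill fits.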

[14] = target: Cytochrome P450 2C9 (Homo sapiens) (UniProt P11712); experiment: qHTS Assay for Inhibitors and Substrates of Cytochrome P450 2C9 (AID 883; active = well fitted curve in the direction sought with a large enough effect; an effect the other way counts as inactive or inconclusive; also: nearly all actives have a fitted effect of over 60% in size; also: potency is read from the fitted curve at half-maximal effect)
Procedure, shortened: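 A luminogenic readout tracked human CYP2C9 (10nM) converting deoxyluciferin (100uM, at KM) in 25mM KPO4 during 60 min at 37C with regenerated NADPH. Values normalized to 57uM sulphaphenazole as complete inhibition.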

[15] = target: Cytochrome P450 2D6 (Homo sapiens) (UniProt P10635); experiment: qHTS Assay for Inhibitors and Substrates of Cytochrome P450 2D6 (AID 891; active = well fitted curve in the direction sought with a large enough effect; an effect the other way counts as inactive or inconclusive;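 also: luciferin methyl ether substrate demethylated by CYP2D6 with NADPH regeneration; % is scaled to controls: 0 for no effect and ±100 for the full control effect; nearly all actives have a fitted effect of over 60% in size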)
Procedure, shortened: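 Human CYP2D6 (5 nM) with 30 uM Luciferin-ME EGE (at Km) in 100 mM KPO4, compound preincubated 10 min, then NADPH regeneration system for 60 min at room temperature. Luciferin read by luminescence; normalized to 1.43 uM quinidine.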

[16] = target: Cytochrome P450 2C19 (Homo sapiens) (UniProt P33261); experiment: qHTS Assay for Inhibitors and Substrates of Cytochrome P450 2C19 (AID 899; active = well fitted curve in the direction sought with a large enough effect; an effect the other way counts as inactive or inconclusive; also: nearly all actives have a fitted effect of over 60% in size; also: potency is read from the fitted curve at half-maximal effect)
Procedure, shortened: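 NADPH-dependent conversion of Luciferin-H EGE (10uM, at KM) by 5nM enzyme in 50mM KPO4, 60 min at 37C following 10 min compound preincubation. Stopped with luciferin detection buffer; luminescence read after 20 min.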

[17] = target: Guanine nucleotide-binding protein G(i) subunit alpha-1 (Homo sapiens) (UniProt P63096); experiment: qHTS Assay for Inhibitors of RGS12 GoLoco Motif Activity (Green Fluorophore) (AID 879; active = well fitted curve in the direction sought with a large enough effect; an effect the other way counts as inactive or inconclusive;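 also: 0% = labeled peptide with Gαi1 and full inhibition = labeled peptide alone without protein; negative values mean loss of peptide binding seen as reduced polarization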)
Procedure, shortened: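 Fluorescence polarization assay: 50 nM Gαi1 with 10 nM FITC-labeled RGS12 GoLoco peptide in 10 mM Tris pH 7.5, 150 mM NaCl, 0.1 mM GDP, 0.05% NP40, 10 min at room temperature with compound.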

[18] = target: Muscarinic acetylcholine receptor M1 (Rattus norvegicus) (UniProt P08482); experiment: qHTS Assay for Antagonists of Acetylcholine Muscarinic M1 Receptor: Kinetic Measurement of Intracellular Calcium Response (AID 943; active = well fitted curve in the direction sought with a large enough effect; an effect the other way counts as inactive or inconclusive;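 also: Fluo-4 calcium signal as peak divided by basal fluorescence over 4 min; nearly all actives have a fitted effect of over 75% in size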)
Procedure, shortened: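 Intracellular calcium flux, recorded with Fluo-4 in a kinetic plate reader, served as signal; the response to carbachol at EC80 (100 nM final) was taken as maximal over minimal fluorescence after a 10 min compound pre-incubation in rat M1-CHO cells.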

[19] = target: Muscarinic acetylcholine receptor M1 (Rattus norvegicus) (UniProt P08482); experiment: qHTS Assay for Antagonists of Acetylcholine Muscarinic M1 Receptor: Measurement of IP-One Response (AID 944; active = well fitted curve in the direction sought with a large enough effect; an effect the other way counts as inactive or inconclusive; also: nearly all actives have a fitted effect of over 75% in size)
Procedure, shortened: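 Steps: plate transfected CHO-M1 cells overnight; add test compound, 10 min; add carbachol (200 nM, EC80) in stimulation buffer with LiCl; incubate 30 min; add labelled IP1 tracer and anti-IP1 antibody in lysis buffer; read HTRF after 10 min.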

Chain of Muscarinic acetylcholine receptor M1 (Rattus norvegicus) (P08482 whole entry, looked up): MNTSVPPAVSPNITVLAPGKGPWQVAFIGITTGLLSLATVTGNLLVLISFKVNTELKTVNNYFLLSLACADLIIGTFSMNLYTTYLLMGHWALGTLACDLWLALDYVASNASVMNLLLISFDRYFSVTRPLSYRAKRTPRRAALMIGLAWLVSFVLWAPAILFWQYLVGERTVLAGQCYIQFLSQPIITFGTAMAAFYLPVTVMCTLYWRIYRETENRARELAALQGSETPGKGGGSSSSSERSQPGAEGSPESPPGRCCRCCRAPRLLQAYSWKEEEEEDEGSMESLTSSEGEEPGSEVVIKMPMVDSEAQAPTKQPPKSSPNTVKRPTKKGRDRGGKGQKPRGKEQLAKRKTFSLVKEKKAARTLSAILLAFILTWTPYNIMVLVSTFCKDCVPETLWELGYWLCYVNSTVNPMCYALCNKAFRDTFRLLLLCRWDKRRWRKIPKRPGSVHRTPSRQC
Chain of Glucocorticoid receptor (Homo sapiens) (P04150 whole entry, looked up, the tested form may be a part): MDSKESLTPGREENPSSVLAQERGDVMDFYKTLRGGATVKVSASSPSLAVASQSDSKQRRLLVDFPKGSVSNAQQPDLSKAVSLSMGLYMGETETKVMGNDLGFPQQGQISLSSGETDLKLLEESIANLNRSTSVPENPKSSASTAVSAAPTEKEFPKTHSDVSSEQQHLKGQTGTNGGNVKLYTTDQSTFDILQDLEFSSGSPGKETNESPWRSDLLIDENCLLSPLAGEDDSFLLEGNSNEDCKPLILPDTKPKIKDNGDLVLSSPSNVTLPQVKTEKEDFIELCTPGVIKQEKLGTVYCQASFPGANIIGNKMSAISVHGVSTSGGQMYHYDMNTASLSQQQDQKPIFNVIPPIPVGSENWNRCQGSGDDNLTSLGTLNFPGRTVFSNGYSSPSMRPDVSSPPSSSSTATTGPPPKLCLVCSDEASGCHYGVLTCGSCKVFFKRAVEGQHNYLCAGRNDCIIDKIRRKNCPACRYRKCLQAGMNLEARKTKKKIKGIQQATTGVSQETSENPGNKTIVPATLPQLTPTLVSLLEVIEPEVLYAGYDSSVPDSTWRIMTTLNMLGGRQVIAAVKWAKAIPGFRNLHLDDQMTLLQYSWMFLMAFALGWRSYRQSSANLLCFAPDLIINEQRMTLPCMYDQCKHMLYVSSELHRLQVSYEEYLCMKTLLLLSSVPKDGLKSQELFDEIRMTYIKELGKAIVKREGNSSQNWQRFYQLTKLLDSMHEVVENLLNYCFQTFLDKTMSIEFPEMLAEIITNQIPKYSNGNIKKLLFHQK
Chain of 3',5'-cyclic-AMP phosphodiesterase 4B (Homo sapiens) (Q07343 whole entry, looked up): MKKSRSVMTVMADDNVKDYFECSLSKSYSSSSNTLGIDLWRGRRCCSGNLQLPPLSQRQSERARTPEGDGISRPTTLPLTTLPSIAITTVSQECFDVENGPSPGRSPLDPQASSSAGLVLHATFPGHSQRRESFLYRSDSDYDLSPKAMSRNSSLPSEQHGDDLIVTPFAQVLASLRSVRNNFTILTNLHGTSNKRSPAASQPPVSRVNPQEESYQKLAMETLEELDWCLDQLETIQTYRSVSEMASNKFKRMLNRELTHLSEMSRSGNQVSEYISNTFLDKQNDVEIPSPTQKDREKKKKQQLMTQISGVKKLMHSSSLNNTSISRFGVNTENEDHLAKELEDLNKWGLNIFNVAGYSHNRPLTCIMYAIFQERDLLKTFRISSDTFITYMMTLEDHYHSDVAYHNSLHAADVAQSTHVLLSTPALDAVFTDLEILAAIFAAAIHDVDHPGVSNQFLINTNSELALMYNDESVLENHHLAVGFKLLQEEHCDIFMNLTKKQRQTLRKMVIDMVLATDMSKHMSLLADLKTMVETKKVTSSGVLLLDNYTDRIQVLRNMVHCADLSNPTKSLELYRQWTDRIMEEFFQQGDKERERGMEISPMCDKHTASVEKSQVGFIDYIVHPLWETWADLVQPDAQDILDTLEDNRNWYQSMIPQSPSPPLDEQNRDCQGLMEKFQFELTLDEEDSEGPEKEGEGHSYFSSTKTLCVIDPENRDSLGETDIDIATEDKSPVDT
Chain of Alpha-galactosidase A (Homo sapiens) (P06280 whole entry, looked up): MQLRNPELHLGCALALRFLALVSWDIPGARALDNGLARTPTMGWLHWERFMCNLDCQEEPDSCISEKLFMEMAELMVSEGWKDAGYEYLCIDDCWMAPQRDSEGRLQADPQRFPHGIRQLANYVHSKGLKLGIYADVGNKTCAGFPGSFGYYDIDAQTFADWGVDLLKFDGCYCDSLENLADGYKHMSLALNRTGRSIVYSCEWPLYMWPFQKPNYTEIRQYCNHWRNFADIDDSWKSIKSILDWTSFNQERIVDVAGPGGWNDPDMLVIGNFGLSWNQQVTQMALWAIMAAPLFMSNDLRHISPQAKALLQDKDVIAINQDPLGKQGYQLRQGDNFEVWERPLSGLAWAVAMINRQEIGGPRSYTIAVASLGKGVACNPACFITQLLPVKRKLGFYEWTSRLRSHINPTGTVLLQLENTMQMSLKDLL
Chain of Cytochrome P450 1A2 (Homo sapiens) (P05177 whole entry, looked up): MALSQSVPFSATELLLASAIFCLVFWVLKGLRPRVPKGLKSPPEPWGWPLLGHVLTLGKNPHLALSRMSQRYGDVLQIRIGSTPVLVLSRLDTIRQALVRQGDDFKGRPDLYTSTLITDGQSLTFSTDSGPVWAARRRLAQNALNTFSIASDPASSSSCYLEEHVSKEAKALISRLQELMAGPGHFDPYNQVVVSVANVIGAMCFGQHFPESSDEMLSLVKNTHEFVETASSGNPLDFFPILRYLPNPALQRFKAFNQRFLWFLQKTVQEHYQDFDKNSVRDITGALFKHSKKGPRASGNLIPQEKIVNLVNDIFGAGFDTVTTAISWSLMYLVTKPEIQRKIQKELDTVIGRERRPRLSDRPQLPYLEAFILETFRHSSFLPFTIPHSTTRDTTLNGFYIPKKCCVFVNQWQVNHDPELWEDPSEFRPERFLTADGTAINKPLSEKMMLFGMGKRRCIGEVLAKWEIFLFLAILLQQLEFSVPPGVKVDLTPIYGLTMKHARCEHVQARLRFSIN
Chain of Pyruvate kinase PKM (Homo sapiens) (P14618 whole entry, looked up): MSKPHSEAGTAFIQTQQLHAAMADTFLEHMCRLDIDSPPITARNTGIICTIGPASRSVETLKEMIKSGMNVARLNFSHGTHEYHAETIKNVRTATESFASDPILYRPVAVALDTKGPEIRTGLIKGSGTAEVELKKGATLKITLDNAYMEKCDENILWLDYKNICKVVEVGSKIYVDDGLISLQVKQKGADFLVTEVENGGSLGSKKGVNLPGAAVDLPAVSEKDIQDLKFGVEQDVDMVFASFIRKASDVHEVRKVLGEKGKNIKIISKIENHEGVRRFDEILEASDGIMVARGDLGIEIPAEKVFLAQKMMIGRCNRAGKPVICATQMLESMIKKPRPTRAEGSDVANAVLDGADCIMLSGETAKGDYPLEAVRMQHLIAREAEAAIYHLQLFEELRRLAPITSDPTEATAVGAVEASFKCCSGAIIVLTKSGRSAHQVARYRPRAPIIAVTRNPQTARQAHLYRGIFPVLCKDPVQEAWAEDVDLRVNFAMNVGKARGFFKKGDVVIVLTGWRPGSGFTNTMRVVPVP
Chain of Cytochrome P450 2C19 (Homo sapiens) (P33261 whole entry, looked up): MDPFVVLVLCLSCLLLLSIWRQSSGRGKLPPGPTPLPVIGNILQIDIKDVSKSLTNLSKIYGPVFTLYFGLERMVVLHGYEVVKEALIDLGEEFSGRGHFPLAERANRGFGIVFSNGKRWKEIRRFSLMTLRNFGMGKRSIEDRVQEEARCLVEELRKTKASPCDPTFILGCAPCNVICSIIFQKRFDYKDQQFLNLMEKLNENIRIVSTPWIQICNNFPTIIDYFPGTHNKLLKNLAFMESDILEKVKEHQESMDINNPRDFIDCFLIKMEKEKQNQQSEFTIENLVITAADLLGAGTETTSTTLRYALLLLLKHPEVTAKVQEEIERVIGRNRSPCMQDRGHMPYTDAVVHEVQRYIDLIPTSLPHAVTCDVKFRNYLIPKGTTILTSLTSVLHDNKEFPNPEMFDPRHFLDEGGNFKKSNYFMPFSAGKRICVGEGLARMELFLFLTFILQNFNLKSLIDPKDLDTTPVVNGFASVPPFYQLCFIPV
Chain of Cytochrome P450 2C9 (Homo sapiens) (P11712 whole entry, looked up): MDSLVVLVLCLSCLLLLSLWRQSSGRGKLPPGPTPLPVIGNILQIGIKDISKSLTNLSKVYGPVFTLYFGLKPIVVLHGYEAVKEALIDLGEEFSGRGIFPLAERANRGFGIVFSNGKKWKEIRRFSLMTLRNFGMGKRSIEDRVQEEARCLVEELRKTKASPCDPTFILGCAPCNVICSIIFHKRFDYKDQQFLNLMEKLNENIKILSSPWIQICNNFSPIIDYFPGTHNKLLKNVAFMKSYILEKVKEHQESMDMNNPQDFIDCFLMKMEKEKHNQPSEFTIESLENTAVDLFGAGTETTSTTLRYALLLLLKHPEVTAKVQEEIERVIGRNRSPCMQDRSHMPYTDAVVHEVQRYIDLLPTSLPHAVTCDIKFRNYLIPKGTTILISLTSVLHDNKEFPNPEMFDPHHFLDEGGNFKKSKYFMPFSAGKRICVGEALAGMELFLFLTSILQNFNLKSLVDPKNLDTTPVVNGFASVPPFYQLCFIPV
Chain of Pyruvate kinase (Leishmania mexicana) (Q27686 2-499 E452W): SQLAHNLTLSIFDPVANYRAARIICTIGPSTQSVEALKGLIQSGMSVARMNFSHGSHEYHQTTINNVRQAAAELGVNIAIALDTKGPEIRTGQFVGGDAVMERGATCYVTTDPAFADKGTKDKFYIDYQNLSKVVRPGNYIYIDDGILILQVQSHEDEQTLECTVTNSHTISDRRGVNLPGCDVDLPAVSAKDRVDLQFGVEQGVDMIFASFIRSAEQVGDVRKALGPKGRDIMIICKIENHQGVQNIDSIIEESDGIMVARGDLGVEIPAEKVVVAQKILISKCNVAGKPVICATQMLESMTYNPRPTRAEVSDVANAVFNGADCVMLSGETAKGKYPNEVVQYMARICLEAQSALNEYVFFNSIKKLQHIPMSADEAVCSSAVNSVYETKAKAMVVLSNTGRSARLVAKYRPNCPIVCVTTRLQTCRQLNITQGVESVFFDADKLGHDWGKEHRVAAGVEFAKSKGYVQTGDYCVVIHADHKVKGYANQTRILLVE

OC[C@@H]1O[C@@H](n2cnc3c(NC4CCCC4)ncnc32)[C@@H](O)[C@H]1O
inactive: activity change, negative = inhibition [1] -0.201% [at 38 µM] | Potency [2] | activity change, negative = inhibition [3] 1.91% [at 38 µM] | activity, negative = inhibition [4] 12.2% [at 38 µM] | Potency [5] > 46 µM | Potency [6] > 46 µM | Potency [7] | Potency [8] | outcome [9] | outcome [10] | outcome [11] | outcome [12] | Potency [13]

CN1C[C@@H](O)[C@@H](O)[C@@H](O)[C@@H]1CO
inactive: activity change, negative = inhibition [1] 0.324% [at 38 µM] | Potency [2] | activity change, negative = inhibition [3] 16.3% [at 38 µM] | activity, negative = inhibition [4] -5.85% [at 38 µM] | Potency [5] > 46 µM | Potency [6] > 46 µM | Potency [7] | Potency [8] | Potency [14] | Potency [15] | Potency [16]

OC[C@@H]1NC[C@@H](O)[C@@H](O)[C@H]1O
active: Potency [13] 0.0794 µM
inactive: activity change, negative = inhibition [1] 0.931% [at 38 µM] | Potency [2] | activity change, negative = inhibition [3] 1.96% [at 38 µM] | activity, negative = inhibition [4] -28.2% [at 38 µM] | Potency [5] > 46 µM | Potency [6] > 46 µM | Potency [7] | outcome [17] | outcome [9] | Potency [18] | Potency [19] | outcome [10] | outcome [11] | outcome [12]

CS[C@]12C(=O)C[C@]3(C)[C@@H](CC[C@@]3(O)C(=O)CO)[C@@H]1CCC1=CC(=O)CC[C@]12C
inactive: activity change, negative = inhibition [1] 0.905% | activity change, negative = inhibition [2] -24.3% [at 2.29 µM] | activity change, negative = inhibition [3] 1.52% | activity, negative = inhibition [4] -2.04% | Potency [5] > 46 µM | Potency [6] > 9.22 µM | Potency [7] | Potency [8]
active: Potency [16] 3.16 µM

O=c1[nH]c2[nH]c(=S)[nH]c(=S)c2[nH]1
inactive: activity change, negative = inhibition [1] -13.3% | activity change, negative = inhibition [3] -1.66% | activity, negative = inhibition [4] 15.5% | Potency [5] > 46 µM | Potency [6] > 9.22 µM | Potency [7] | Potency [8]
active: Potency [2] 3.98 µM | Potency [14] 1.26 µM | Potency [16] 0.631 µM

Nc1nc(Nc2ccccc2)nc2c1ncn2[C@@H]1O[C@@H](CO)[C@H](O)[C@@H]1O
active: Potency [2] 31.6 µM
inactive: activity change, negative = inhibition [1] -5.61% [at 38 µM] | activity change, negative = inhibition [3] -0.881% [at 38 µM] | activity, negative = inhibition [4] 0.406% [at 38 µM] | Potency [5] > 46 µM | Potency [6] > 46 µM | Potency [7] | Potency [8] | Potency [18] | Potency [19] | outcome [11] | outcome [12] | Potency [13]
